Shown are actives, neighbours in structure and some others; about 8% of the full set was active somewhere.
MCF10A rereplic – DNA re-replication induction in MCF 10a cells. MCF 10A DNA re-replication, Hoechst nuclear intensity, 48 h. Potency, µM (titrated, usually from 46.1 µM), most hits filed as activators. hit rate 2.9% among 350,000. AID 624296; also: nearly all actives have a fitted effect of over 50% in size
KB-3-1 tox – KB-3-1 parental cell cytotoxicity. KB-3-1 viability, CellTiter-Glo ATP luminescence, 72 h. Potency, µM (titrated, usually from 46.1 µM), most hits filed as cytotoxic. hit rate 1.4% among 400,000; also: nearly all actives have a fitted effect of over 60% in size
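Cells are dispensed, compounds pinned in, plates held at 37 °C for 72 h, then CellTiter-Glo is added and luminescence read after 10 minutes. Cell line: parental KB-3-1 in phenol-red-free DMEM, 10% FBS.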
SW480 rereplic – DNA re-replication induction in SW480 cells; Potency, µM (doses to about 46.1 µM), hits mostly activators; SW480 DNA re-replication, Hoechst DNA content imaging, 48 h; hit rate 1.8% among 340,000; AID 624297; also: nearly all actives have a fitted effect of over 55% in size
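Cells (250 per well) received 23 nL compound or DMSO by pin tool and were kept 48 hr at 37 C, 5% CO2. Nuclei were then stained with Hoechst for 40 min and scanned for DNA content.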
HT1080 IDH1KD tx – HT-1080 IDH1 knockdown cell toxicity (counter line); HT-1080 IDH1 knockdown viability, ATP luminescence, 48 h; Potency, µM (doses to about 46.1 µM), most hits filed as cytotoxic; hit rate 2% among 360,000
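Cytotoxicity counter-line: IDH1KD HT-1080, 48 h, CellTiter-Glo. Curves classed by r2, magnitude and activity.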
HT1080-NT tox – kills 2HG-producing HT-1080-NT fibrosarcoma cells; HT-1080-NT fibrosarcoma viability, CellTiter-Glo ATP luminescence, 48 h; Potency, µM (titrated, usually from 46.1 µM), hits mostly cytotoxic; hit rate 1.6% among 360,000; AID 686970;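 also: NT is the 2HG producing partner of a matched IDH1 knockdown line; nearly all actives have a fitted effect of over 55% in size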
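HT-1080-NT fibrosarcoma cells (2HG-overproducing), 750 cells/well in RPMI with 5% FBS, dosed after 2 h and incubated 48 h at 37C. CellTiter-Glo luminescence normalized to DMSO and no-cell wells; concentration-response curves fitted and classed.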
KB-V1 cytotox – KB-V1 MDR subline cytotoxicity; hit rate 3.4% among 400,000; AID 1347076; Potency, µM (doses to about 46.1 µM), most hits filed as cytotoxic; KB-V1 MDR cells viability, CellTiter-Glo, 72 h; also: nearly all actives have a fitted effect of over 60% in size
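Cells of the MDR subline KB-V1 are plated, dosed with compound at multiple concentrations, and incubated 72 h at 37 degrees C; CellTiter-Glo is then added and luminescence read after 10 min.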
Large screens that a line does not name were inactive. Calls follow the shape of the dose curve; as a rule, active = well fitted curve in the direction sought with a large enough effect; inconclusive = small, poorly fitted or top-dose-only effect, or another doubt; inactive = no such curve, though single readings can be large; an effect the other way counts as inactive or inconclusive.

COc1ccc(-c2[nH]c3ccccc3c2SCCNC(=O)c2ccccc2)cc1	KB-3-1 tox 20.6µM, HT1080 IDH1KD tx inconclusive, HT1080-NT tox inconclusive
O=C(N/N=C/C1CC=CCC1)c1cc2ccccc2cc1O (configuration not stated)	MCF10A rereplic inconclusive, HT1080 IDH1KD tx 18µM, HT1080-NT tox inconclusive
Cn1c(SCC(=O)NCC2CCCO2)ncc(C(=O)Nc2ccc(Cl)cc2)c1=O (configuration not stated)	MCF10A rereplic 18.4µM, KB-3-1 tox inconclusive, SW480 rereplic 4.61µM
CCn1c(C(=O)N2CCc3ccccc3C2)cc2oc3ccccc3c21	MCF10A rereplic 16µM
CCCn1c(=O)c(C(=O)NCCc2ccccc2)c(O)c2ccccc21	KB-3-1 tox inconclusive, KB-V1 cytotox inconclusive
COC(=O)c1c(-c2ccc(C)cc2)csc1NC(=O)Cc1ccc(OC)c(OC)c1	MCF10A rereplic inconclusive, KB-3-1 tox inconclusive, KB-V1 cytotox 2.6µM
CCCCC(=O)Nc1nc(C)c(-c2csc(Nc3ccccc3OC)n2)s1	MCF10A rereplic inconclusive, KB-3-1 tox inconclusive
Cc1ccc(CC(=O)Nc2nccs2)cc1C	none
CCCOc1ccc(-c2nonc2NC(=O)c2oc3ccc(Cl)cc3c2C)cc1OCCC	none (no result: MCF10A rereplic, SW480 rereplic, HT1080 IDH1KD tx, HT1080-NT tox)
O=C(Nc1ccccc1Cl)C1CC(=O)N(Cc2ccco2)C1 (configuration not stated)	none
CC(=O)N(C1=C(N)C(=O)c2ccccc2C1=O)C(C)C	SW480 rereplic inconclusive
O=C(c1ccccc1Cl)N1CCc2ccccc2C1	none
c1ccc(-c2cc(N3CCOCC3)nc3ccccc23)cc1	HT1080 IDH1KD tx inconclusive, KB-V1 cytotox 21µM
COc1ccc(N(CC(=O)NC2CCCC2)C(=O)Cn2nnc(-c3ccc(F)cc3)n2)cc1OC	none
CCC(=O)N1c2ccccc2CC1C(=O)NCc1ccccc1C (configuration not stated)	none (no result: MCF10A rereplic, SW480 rereplic, HT1080 IDH1KD tx, HT1080-NT tox)
CCSc1ncc(Cl)c(C(=O)Nc2sc3c(c2C(=O)NCCOC)CCCC3)n1	none (no result: MCF10A rereplic, SW480 rereplic, HT1080 IDH1KD tx, HT1080-NT tox)
CCc1nc2ccccc2nc1N1CCN(S(=O)(=O)c2ccccc2)CC1	KB-V1 cytotox inconclusive
COc1cccc(-c2nc(CS(=O)(=O)CC(=O)Nc3ccccc3Cl)c(C)o2)c1	KB-3-1 tox 14.6µM, KB-V1 cytotox 6.51µM
CC1CCN(C(=O)COC(=O)c2ccc(Br)o2)CC1	KB-3-1 tox inconclusive
Cc1ccccc1NC(=O)CS(=O)(=O)c1cccc2nsnc12	none (no result: MCF10A rereplic, SW480 rereplic, HT1080 IDH1KD tx, HT1080-NT tox)
COc1ccc(-c2ccc(C)cc2)cc1[C@H]1[C@H]2C=CC[C@@H](C)[C@@H]2C(=O)N1Cc1ccccc1	none
CCOC(=O)C(=Cc1ccc(OCc2ccc([N+](=O)[O-])cc2)c(OC)c1)C(=O)OCC	MCF10A rereplic 5.8µM, KB-3-1 tox inconclusive, SW480 rereplic 4.6µM, HT1080 IDH1KD tx inconclusive, HT1080-NT tox 21µM, KB-V1 cytotox 21µM
O=C(CCN1C(=O)C2C3CCC(C3)C2C1=O)Nc1ccc(Br)cc1 (configuration not stated)	SW480 rereplic 11.6µM
CCS(=O)(=O)N1Cc2ccccc2CC1C(=O)Nc1nc2ccc(C)cc2s1 (configuration not stated)	KB-3-1 tox inconclusive, HT1080-NT tox inconclusive, KB-V1 cytotox 7.3µM
O=C(NCCC1CCCCN1S(=O)(=O)c1ccccc1)C(=O)Nc1ccc(F)cc1F (configuration not stated)	MCF10A rereplic 18µM, KB-3-1 tox inconclusive, SW480 rereplic inconclusive, KB-V1 cytotox inconclusive
CCN(CC(=O)Nc1cc(S(=O)(=O)N2CCCCC2)ccc1C)Cc1ccccc1	MCF10A rereplic 21µM, KB-3-1 tox inconclusive, HT1080 IDH1KD tx inconclusive, KB-V1 cytotox inconclusive
COc1cc(CN2CCCC(CO)(Cc3cccc(Cl)c3)C2)cc(OC)c1O (configuration not stated)	MCF10A rereplic inconclusive, SW480 rereplic inconclusive
COC(=O)c1c(-c2ccc(Br)cc2)csc1NC(=O)Cc1ccc(OC)c(OC)c1	KB-3-1 tox inconclusive, KB-V1 cytotox 7.3µM

From PubChem
